SMILES strings stand for the structures.

The assay in a line: HepG2 liver cancer cell viability effects, profiling panel, resazurin fluorescence, 24 h, PK04 Diversity Set (AID 1172). Also: test concentration not given here. Particulars: higher = more signal. (In general: Resazurin is reduced to fluorescent resorufin, in cell work by metabolically active cells.)
In the case of `C=CCN1C(=O)[C@@]2(O[C@@H](CCO)[C@H]([Si](C)(C)c3ccc(OC)cc3)[C@H]2C)c2cc(NC(=O)[C@H](C)O)ccc21`, the z-score is -1.15. To `COC(=O)[C@@]1(Cc2ccc(OC)cc2)[C@H]2c3cc(C(=O)N4CCCC4)n(CCF)c3C[C@H]2CN1C(=O)c1ccccc1` belongs -0.952; to `O=C1N(Cc2ccccc2)c2ccccc2[C@H]2OC(c3ccc(OCCCO)cc3)=N[C@@]12CCS(=O)(=O)c1ccccc1`, -0.362; to `CC(=O)NCCCC[C@@H]1NC(=O)[C@@H]2C[C@H](C(=O)NCCCC[N+](C)(C)C)[C@H](c3cccc(OCCO)c3)N2C1=O`, -0.44.

`COCCCNC(=O)[C@@]1(Cc2ccccc2I)c2ccccc2C(=O)N(Cc2ccccc2Cl)[C@H]1c1ccc(CO)cc1` showed a z-score of 1.01. To `COCCCNC(=O)[C@@]1(Cc2ccccc2CN=[N+]=[N-])N=C(c2ccc(OCCCO)cc2)O[C@H]1c1ccccc1N=[N+]=[N-]` belongs -0.208; to `NCCCCCCNC(=O)[C@H]1C[C@H]2C(=O)N3CCC[C@H]3C(=O)N2[C@H]1c1ccc(O)cc1`, -0.541.

Molecule `C=C(/C(=C/C[C@@H](OC(=O)c1ccncc1)c1cccc(OCCO)c1)c1cc(C(=O)OC)ccc1OC)C(C)C` gave a z-score of 0.677. The value for `CN1C(=O)C2C=CC(C(O)COCc3ccccc3)N(Nc3ccccc3)C2C1=O` (stereo not drawn) was 0.425; that for `C=C[C@@H](O)[C@H]1CC(c2ccccc2)=NO1` was 0.0502. The value for `COC(=O)[C@@]1(Cc2ccc(OC)cc2)[C@H]2c3cc(C(=O)N(C)C)n(CCF)c3C[C@H]2CN1C(=O)c1ccccc1` was 0.586; that for `C=CCC(OC(C)=O)[C@@H]1[C@@H](N(Cc2ccc(-c3cccc(C(F)(F)F)c3)o2)C(=O)c2cccc3ccccc23)c2cc(OCCCO)ccc2N1C(=O)c1ccc(-c2ccccc2)cc1` (stereo partly drawn) was -1.02. The value for `COc1cc(NN2C(C(O)c3ccc(I)cc3)C=CC3C(=O)N(C)C(=O)C32)cc(OC)c1OC` (stereo not drawn) was -1.7; that for `C=CCC(OC(C)=O)[C@@H]1[C@@H](N(Cc2cccc3ccccc23)C(=O)Cc2ccc(F)cc2)c2cc(OCCCO)ccc2N1C(=O)Cc1ccc(OC)cc1` (stereo partly drawn) was 0.303. `C=CCOC(=O)[C@@H]1[C@H]2C(=O)O[C@H](c3ccccc3)[C@H](c3ccccc3)N2[C@H](c2ccc(OCCOC(=O)[C@H]3C[C@H]4C(=O)N[C@@H](Cc5ccccc5)C(=O)N4[C@H]3c3cccc(OCCO)c3)cc2)[C@@]12C(=O)Nc1ccc(I)cc12` displayed a z-score of -0.208.

Turning to `CC(C)c1ccc(NN2C(C(O)c3cccs3)C=CC3C(=O)N(c4ccccc4)C(=O)C32)cc1` (stereo not drawn), the z-score was -1.75.

In the case of `CC1CC/C=C\[C@H]2OC34C=CCN(Cc5ccccc5)C(=O)[C@H]3N(CCO)C(=O)[C@@H]4C2C(=O)O1` (stereo partly drawn), the z-score is -0.811. On to `COCCOC(=O)N1C(=O)[C@@]2(c3cc(C#CC4(O)CCCCCC4)ccc31)[C@H](C(=O)N1CCc3cc(OC)c(OC)cc3C1)[C@H]1C(=O)O[C@H](c3ccccc3)[C@H](c3ccccc3)N1[C@@H]2c1ccccc1OCCO`, for which the z-score amounted to 0.032. The value for `COc1ccc([Si](C)(C)[C@H]2[C@H](CC(=O)N3CCC[C@H]3CO)O[C@@]3(C(=O)N(Cc4ccc(N5C(=O)c6cccc7cccc5c67)cc4)c4ccccc43)[C@@H]2C)cc1` was -1.83. Molecule `C=C(C(=O)CC[C@H](OC(=O)c1cccnc1)c1ccc(OCCO)cc1)C(C)C` returned a z-score of -0.688.

Regarding `COC(=O)[C@@]1(Cc2ccccc2)[C@H]2c3cc(C(=O)N4CCCC4)n(CCO)c3C[C@H]2CN1C(=O)c1ccccc1`, the z-score is 0.445. To `C=CCNC(=O)[C@H]1[C@@H]2C(=O)O[C@@H](c3ccccc3)[C@@H](c3ccccc3)N2[C@@H](c2ccc(OCCO)cc2)[C@]12C(=O)N(C(=O)OCCOC)c1ccc(C#CC3=CCCCC3)cc12` belongs 0.293; to `O=C1C2C=CC(C(O)c3cccc4ccccc34)N(Nc3ccccc3)C2C(=O)N1c1ccccc1` (stereo not drawn), 0.451. On to `Cc1ccc(S[C@]2(C(=O)O)CC(=O)N(C3CCCCC3)[C@@H]2c2ccc(CO)cc2)cc1`, for which the z-score is -0.628. The value for `CC(=O)NCCCC[C@@H]1NC(=O)[C@H]2C[C@@H](C(=O)NCCCCCN)[C@@H](c3cccc(OCCO)c3)N2C1=O` was 0.382. To `C=C(CCCC)/C(=C/C[C@@H](OC(=O)c1ccncc1)c1ccccc1OCCO)c1cc(C(=O)OC)ccc1OC` belongs -0.16; to `C=CC[C@]1(C(=O)N2CCOCC2)N=C(c2ccc(OCCCO)cc2)O[C@H]1c1ccccc1CN=[N+]=[N-]`, -0.744. To `C=C(C)[C@@H]1CC=C(C(O)C2C=CC3C(=O)N(C4CCCCC4)C(=O)C3N2Nc2ccc(OC)cc2)CC1` (stereo partly drawn) belongs 0.14.

The values are drawn from PubChem BioAssay.
